From ChEMBL document CHEMBL4513216, “Probing the Open Global Health Chemical Diversity Library for Multistage-Active Starting Points for Next-Generation Antimalarials” (ACS Infect Dis, 2020) come the findings set out here.

The campaign covered roughly 65,000 compounds. About 2,100 (3.2%) showed an effect of 50% or more. The median lay at about -52%. This excerpt belongs to a sample that is enriched for strong results.

In the assay the test system is Plasmodium falciparum. In words: Screen against P. falciparum Asexual Blood Stage (ABS), at 5uM. The assay is classed as functional, Dd2. As to conditions: tested at 5 uM.
`CCOCCCNC(=O)c1ccccc1S(C)(=O)=O`: the INHIBITION was -120%.

Consider `O=C(NCC1(O)CCOC1)NCC1(c2ccccc2Cl)CCC1` (centres undefined), for which the INHIBITION is given as -90.2%.

In the case of `CCn1cc2c(n1)CN(Cc1ccc(F)cc1)CC2COCC1CC1` (centres undefined), the INHIBITION is -38.3%.

With `OCCNc1nccc(-c2c[nH]nc2-c2ccncc2)n1`, the INHIBITION is listed as -56.1%.

With `CCc1nc(C)c(C(=O)NCCNC(=O)c2cccs2)s1`, the INHIBITION is -96.9%.

On to `CC(Nc1ncnc2c1CCNCC2)c1nc2c(s1)CCCC2` (centres undefined), for which the INHIBITION is listed as 9.93%.

On to `Cn1cc(N2CC3(CCN(Cc4ccsc4)CC3)OCC2=O)cn1`, for which the INHIBITION is reported as -22.1%.

As to `O=C(c1ccc(S(=O)(=O)NCCc2ccncc2)cc1)N1CCCC1`, the INHIBITION is recorded as -36.5%.

As to `COCCCNS(=O)(=O)c1ccc(N2CCCCS2(=O)=O)cc1`, the INHIBITION was -76.7%.

Regarding `CN(C)c1ccc(CNC2=NCCCN2)cc1`, the INHIBITION came out at -56.7%.

For `Cc1nc(N2CCCC2)nc2c1CN(C(=O)N1CCOCC1)CC2`, the INHIBITION came out at -70.2%.

In the case of `O=C(CN1CCCC(Cn2cncn2)C1)NCCCc1ccccc1` (centres undefined), the INHIBITION is given as -62.6%.

Regarding `COCC(=O)Nc1ccnn1-c1ccc(Cl)cc1`, the INHIBITION is recorded as 68.3%.

In the case of `CN(CC(=O)NCc1cccnc1N1CCCCC1)C(=O)c1cccs1`, the INHIBITION is on record as -48.6%.

Turning to `CC(=O)c1cccc(OCC(=O)NS(=O)(=O)c2ccc(Br)s2)c1`, the INHIBITION is on record as -85.3%.

In the case of `Cc1nc(C(C)C)sc1C(=O)NCCn1nc2ccccn2c1=O`, the INHIBITION stood at 59.1%.

In the case of `CN1C(Cn2cccn2)C[C@@H]2CN(C(=O)c3cccc(C#N)c3)CC[C@@H]21` (some centres undefined), the INHIBITION was -95.8%.

With `CCCc1noc(CN2CCOCC2C)n1` (centres undefined), the INHIBITION is -47.4%.

For the compound `CN(C)C(=O)CN1C[C@H]2CC[C@@H](C1)N(C/C=C/c1ccc(F)cc1)C2`, the INHIBITION is given as 43.5%.

For the compound `CC(=O)N(Cc1noc(C)n1)C1CCN(Cc2cnc(C)s2)C1` (centres undefined), the INHIBITION was -55.6%.

On to `CCCn1cc(NC(=O)c2ccc(S(=O)(=O)CC)cc2)ccc1=O`, for which the INHIBITION stood at -1.56%.

As for `COc1ccc(NC(=O)c2cccc(CN3CCCC3C)c2)cc1OC` (centres undefined), the INHIBITION amounted to 51.1%.

Turning to `c1c(CN2CCCC2)nc2n1CCN(C1CCOCC1)C2`, the INHIBITION was -103%.

Consider `CCCN1CCc2nc(N3CCOCC3)nc(NC(C)C)c2C1`, for which the INHIBITION is reported as -33.6%.

On to `NC(=O)C1(CCCc2ccccn2)CCCN(Cc2ccncc2)C1` (centres undefined), for which the INHIBITION is -123%.

Regarding `CS(=O)(=O)N1C[C@H]2CC[C@@H](C1)N(C/C=C/c1ccc(F)cc1)C2`, the INHIBITION is -43.1%.

Consider `CCc1cc(N2C[C@H](C3CC3)[C@@H](N)C2)nc(N2CCOCC2)n1`, for which the INHIBITION is recorded as -73.7%.

Take `Cc1ccccc1CN1CCC2(COCc3cnc(N(C)C)nc32)C1` (centres undefined): the INHIBITION is reported as 54%.

Take `O=C(c1cccc(-n2cccn2)c1)N1CCCOC(CN2CCCC2)C1` (centres undefined): the INHIBITION was 53.4%.

For the compound `CN(C)S(=O)(=O)NC1CCCc2c1cnn2-c1ccc(C(C)(C)C)cc1` (centres undefined), the INHIBITION was -174%.

`CC(C)N1CCC(c2cnc(-c3cncnc3)cn2)CC1`: the INHIBITION was -18%.

For the compound `Cn1cc(Cl)cc1C(=O)N1CCN(Cc2cccs2)CC1`, the INHIBITION is 7.04%.

With `Cc1nc(N2CCOCC2)nc2c1CCN(Cc1ccsc1)CC2`, the INHIBITION is recorded as -79.9%.

On to `CCCn1ncc(CN2C[C@@H]3CCCN3C[C@H]2CCSC)c1C`, for which the INHIBITION is given as -62.1%.

`Cc1noc(C)c1CC(=O)N1CCc2sccc2C1`: the INHIBITION was -48.1%.

Take `CC(C)n1nc2c(cc1=O)CN(c1ncnc3ccsc13)CC2`: the INHIBITION is listed as -31%.

Consider `CCc1noc(CN(CC)C(=O)C2CC(=O)N(Cc3ccncc3)C2)n1` (centres undefined), for which the INHIBITION is on record as -125%.

As to `O=C(C1CC1)N1CCCC1C1CCN(Cc2ccccc2)CC1` (centres undefined), the INHIBITION was -40.8%.

Consider `O=C(O)c1cccnc1CN1CCCC1CCc1ccccc1` (centres undefined), for which the INHIBITION is recorded as -78%.

For the compound `COCC1CC2(CCN(C(=O)c3ccco3)CC2)CN1C(C)C` (centres undefined), the INHIBITION is reported as 24.5%.

On to `Cc1cccc(OCC(O)CN2CCN(c3nccs3)CC2)c1` (centres undefined), for which the INHIBITION worked out at -7.68%.

Turning to `Cc1cc(-c2cccc3c2CCNC3)cnc1-n1cnnc1`, the INHIBITION is recorded as -24.9%.

`Cn1cccc1C(=O)N1CCn2cc(CN3CCCC3)nc2C1`: the INHIBITION is -26.2%.

On to `Cc1nc(CNC2CCN(Cc3ccccc3)C2)sc1C` (centres undefined), for which the INHIBITION is 7.17%.

Turning to `OC1(CN2CCCCC2)CCN(c2cccc(C(F)(F)F)n2)C1` (centres undefined), the INHIBITION is listed as 60.4%.

Consider `Cc1ccsc1[C@@H]1CCN(C(=O)Cc2ccc(O)cc2)C[C@H]1O`, for which the INHIBITION is recorded as 11.1%.

Take `CCc1c(C)nc2ccccc2c1N1CCC(C(=O)NC)CC1`: the INHIBITION turned out to be 52.7%.

For `CN(C)CCN1CCCC12CCN(C(=O)c1ccco1)CC2`, the INHIBITION is on record as 33.9%.

As for `O=C([C@H]1CCCN1)N1CC2(CCNCC2)c2cc(Cl)ccc21`, the INHIBITION turned out to be 60.3%.

On to `CC(C)CN1CCC(NC(=O)c2ccc(F)cc2I)CC1`, for which the INHIBITION came out at 23.2%.

Turning to `COc1ccc(C2Nc3ccccc3C3=NCCCN32)cc1OC` (centres undefined), the INHIBITION is -62.4%.

With `COc1c(CNC2CCc3ccccc32)c(C(C)C)nn1C` (centres undefined), the INHIBITION is reported as 62.5%.

For `CNc1nccnc1C1CN(C(=O)c2c[nH]cn2)CCO1` (centres undefined), the INHIBITION is listed as -87.7%.

Regarding `CCc1c(C)nc2ccccc2c1N1CCC(O)CC1`, the INHIBITION was 0.854%.

In the case of `Cc1cccc(CN2CCCC3(CCN(CC4CCCO4)CC3)C2)n1` (centres undefined), the INHIBITION is recorded as 45.2%.

Turning to `Cc1cc(Cl)cc(C)c1CNC1CCN(CC(=O)N(C)C)CC1`, the INHIBITION worked out at 54.4%.

For `CC1CCC(NC(=O)c2nn(C)cc2Br)CC1` (centres undefined), the INHIBITION is -46.7%.

Consider `COc1ccc(CNCCc2ccn(-c3ccccc3)n2)cc1O`, for which the INHIBITION is 67.1%.

`Cc1cc(C(=O)N2CCCC(n3cncn3)C2)nn1C` (centres undefined): the INHIBITION is given as -8.41%.

`Cc1nc2ccccc2nc1CN1CCCC1Cn1cccn1` (centres undefined): the INHIBITION amounted to 69.3%.

On to `CN(C)C(=O)Cc1nc(CN2CCOC(Cn3cccn3)C2)cs1` (centres undefined), for which the INHIBITION is given as -56%.

On to `OC1CCN(c2ccnc(NCCc3ccccc3Cl)n2)C1` (centres undefined), for which the INHIBITION came out at 61.6%.

Turning to `CN1CCCN(C(=O)NCc2ccccc2Cn2cncn2)CC1`, the INHIBITION was -93.1%.

In the case of `C[C@@H]1CN(CCC(=O)N(C)Cc2ccccc2)C[C@@]1(O)C1CCC1`, the INHIBITION is reported as 20.7%.

On to `CC(C)N1CCCC(Cc2cncc(Br)c2)CC1` (centres undefined), for which the INHIBITION is given as -20.1%.

As to `Cc1csc(N2CCN(C(=O)C3(C#N)CCCC3)CC2)n1`, the INHIBITION is on record as -111%.

Take `COc1ccccc1NC(=O)CC(C)NCCc1sc(C)nc1C` (centres undefined): the INHIBITION was 22.2%.

Take `CSc1ccc(CN(C)C(=O)c2cc3c([nH]c2=O)CCCC3=O)cc1`: the INHIBITION is on record as -31.6%.

On to `Cc1ccc(C(=O)N2CCC(Oc3ccc(C)c(C)c3)CC2)c(=O)[nH]1`, for which the INHIBITION is on record as -19.9%.
